Our source for the Potency values is PubChem BioAssay AID720540 (National Center for Advancing Translational Sciences (NCATS), 2013).

Structures are written as SMILES. The whole screen tested about 1,300 compounds, of which about 460 (35%) were called active. Another 39% or so got no clear call; they are omitted. Calls come from the whole dose curve; as a rule, active = well fitted inhibition curve with a large enough effect; inconclusive = small, poorly fitted or top-dose-only effect; inactive = flat fitted curve, though single readings scatter. The list shows a part of the results.
Potency is the fitted concentration of half-maximal effect.

Chain of Protein phosphatase EYA2 (Homo sapiens) (O00167 whole entry, looked up): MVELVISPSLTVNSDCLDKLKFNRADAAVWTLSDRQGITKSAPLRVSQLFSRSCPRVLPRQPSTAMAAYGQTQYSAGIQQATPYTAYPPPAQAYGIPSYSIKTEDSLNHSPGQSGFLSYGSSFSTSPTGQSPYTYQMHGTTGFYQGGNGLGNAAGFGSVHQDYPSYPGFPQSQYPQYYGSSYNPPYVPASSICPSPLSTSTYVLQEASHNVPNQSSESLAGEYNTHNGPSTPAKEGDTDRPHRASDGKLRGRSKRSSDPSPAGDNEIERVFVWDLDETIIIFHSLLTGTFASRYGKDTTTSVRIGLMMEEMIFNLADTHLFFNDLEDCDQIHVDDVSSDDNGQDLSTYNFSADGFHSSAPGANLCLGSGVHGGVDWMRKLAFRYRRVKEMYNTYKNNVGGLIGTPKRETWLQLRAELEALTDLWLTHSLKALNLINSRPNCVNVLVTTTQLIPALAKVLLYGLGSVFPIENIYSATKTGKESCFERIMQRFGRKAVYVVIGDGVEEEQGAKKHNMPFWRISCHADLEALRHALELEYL

In the test the target is Protein phosphatase EYA2 (Homo sapiens) (UniProt O00167). As to the kind of experiment: qHTS for Inhibitors of the Phosphatase Activity of Eya2: Confirmatory Assay for Cherry-picked Compounds. Note: nearly all actives have a fitted effect of over 65% in size. Conditions: purified EYA2 phosphatase activity, qHTS confirmation; series mostly up to 46.1 µM. In short, it runs like this:
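Eya2 (0.2 uM working solution) preincubated 10 min at room temperature with compound in pH 7.5 HEPES buffer with MgCl2, BSA, DTT. OMFP added (50 uM working solution), 10 min more; fluorescence 485/525 nm, normalized to EGTA and DMSO.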
Take `CCc1nc2ccc(C(=O)NCCOc3ccc(OC)cc3)cn2c1N(CCC(C)C)CCN(C)C`: the Potency entry is “inactive”.

For the compound `Cc1cccc(NC(=S)N(CCN2CCOCC2)Cc2cc3cc4c(cc3[nH]c2=O)OCCO4)c1`, the Potency result was “inactive”.

In the case of `CCc1ccc(-c2csc(NC(=O)C3CC(=O)N(c4ccc5c(c4)OCCO5)C3)n2)cc1` (configuration not stated), the Potency entry is “inactive”.

`O=C(CNC(=O)c1cccs1)OCC(=O)c1ccc(Cl)cc1`: the Potency result is “inactive”.

With `O=c1c(CO)cc(CO)cc(CO)c1O`, the Potency was 5.36 µM (active).

In the case of `CN(C)c1ccc2c(c1)C(=NO)c1ccccc1-2`, the Potency is 9.53 µM (active).

As to `CN(C)c1ccc(C(=C2C=CC(=[N+](C)C)C=C2)c2c(O)c(S(=O)(=O)[O-])cc3cc(S(=O)(=O)O)ccc23)cc1`, the Potency is 7.57 µM (active).

With `CC(=O)c1ccc(OC(=O)/C=C/c2ccccc2)cc1`, the Potency was 4.26 µM (active).

On to `COc1ccc(Nc2nc(-c3c(C)nc4ncccn34)cs2)cc1`, for which the Potency is 3.38 µM (active).

For `Cc1ccc(S(=O)(=O)N2c3ccccc3-c3c(ssc3=S)C2(C)C)cc1`, the Potency is 15.1 µM (active).

Turning to `CSc1ccc(CNc2ncc(-c3cccc([N+](=O)[O-])c3)n2C)cc1`, the Potency is 19 µM (active).

Take `Cc1c(CCC(=O)O)c(=O)oc2c(C)c(OCc3cc4c(cc3Cl)OCO4)ccc12`: the Potency was 9.53 µM (active).

As to `CCN1C(=O)c2cccc3c(S(=O)(=O)N(C(C)=O)c4ccc(OC(C)=O)cc4)ccc1c23`, the Potency was 15.1 µM (active).

For the compound `O=c1[nH][nH]cc1C=Nc1cc(Cl)ccc1O`, the Potency was 5.36 µM (active).

For `Cc1cc(NC(=O)c2cccs2)cc(-c2nc3ncccc3o2)c1O`, the Potency result is “inactive”.

On to `CCc1ccc2[nH]c3nc(SCC(=O)NCC4CCCO4)nnc3c2c1` (configuration not stated), for which the Potency is 6.01 µM (active).

As to `CN(C)c1ccc(-c2ccnc3c2CC(C)(C(=O)NCCC(F)(F)F)O3)cc1` (configuration not stated), the Potency result is “inactive”.

On to `O=c1oc(-c2ccco2)nc2ccccc12`, for which the Potency was 19 µM (active).

As to `CN(Cc1ccccc1F)c1nc(-c2cccnc2)nc2ccccc12`, the Potency result was “inactive”.

Consider `CN(C)c1ccc(/C=C2\C(=O)/C(=C/c3ccc(N(C)C)cc3)c3ccccc32)cc1`, for which the Potency was 4.26 µM (active).

For the compound `O=c1nc2c(O)cccn2c2c1c(=O)[nH]c1ccccc12`, the Potency is 4.26 µM (active).

Regarding `O=C(Nc1ccccc1)C1=C(c2ccccc2)S(=O)(=O)CCS1(=O)=O`, the Potency was 13.5 µM (active).

Regarding `COc1ccccc1C(=O)Nc1c[nH]c(=O)[nH]c1=O`, the Potency result is “inactive”.

For the compound `O=C(C1=C[C@H](c2ccccc2)C[C@H](OCc2ccc(CO)cc2)O1)N1CCN(Cc2ccccc2)CC1`, the Potency entry is “inactive”.

As for `Cc1ccc(SCc2nc(N)nc(Nc3ccccc3C)n2)cc1C`, the Potency entry was “inactive”.

Regarding `COc1ccc(-c2ccc(SCc3cccnc3)nn2)cc1OC`, the Potency is 16.9 µM (active).

`O=C1c2ccccc2C(=O)N1CCCc1cn(C[C@H]2CC[C@@H]([C@@H]3CC[C@H](Cn4cc(CCCN5C(=O)c6ccccc6C5=O)nn4)O3)O2)nn1`: the Potency entry was “inactive”.

In the case of `O=C(CC(=O)c1c(F)cccc1Cl)c1ccccc1O`, the Potency result is “inactive”.

As to `CCOc1ccc(Br)cc1S(=O)(=O)NC1CC(C)(C)NC(C)(C)C1`, the Potency result was “inactive”.

Turning to `O=c1[nH]c(=O)n(C2C[C@H](O)[C@@H](CO)O2)cc1C(F)(F)F` (some centres not stated), the Potency entry is “inactive”.

For `CC(C)[C@H](NC(=O)c1ccccc1)C(=O)NC1CCCCCCC1`, the Potency entry is “inactive”.

`O=S(=O)(c1cc(O)ccc1O)c1cccc2c(S(=O)(=O)c3cc(O)ccc3O)cccc12`: the Potency was 15.1 µM (active).

For the compound `CSc1nc(NCCOCCO)c2sc3nc(-c4ccco4)c4c(c3c2n1)CCC4`, the Potency is 7.57 µM (active).

Take `COC(=O)c1ccc(C23CC4(C2)[C@H](CN(CC2CCCCC2)[C@@H]4c2ccccc2)C3c2ccc(Cl)nc2)cc1` (some centres not stated): the Potency entry is “inactive”.

`COc1ccc(/C=N/N2CCN(Cc3ccc(C)cc3)CC2)cc1Br`: the Potency was 15.1 µM (active).

Regarding `Cn1c(=O)n(CCO)c(=O)c2c1nc(Br)n2Cc1ccccc1`, the Potency result was “inactive”.

For `CCOC(=O)c1c(C)oc2c1c(C=NCc1ccccn1)c(O)c1ccccc12`, the Potency was 15.1 µM (active).

Consider `OC(c1ccc(Cl)cc1)c1nccc2ccccc12` (configuration not stated), for which the Potency entry is “inactive”.

As to `Nc1n[nH]c2cc(=O)n(-c3ccc(Cl)cc3)nc12`, the Potency result was “inactive”.

As for `CSCc1cc(N(C)c2ccccc2)nc(-c2ccccn2)n1`, the Potency is 15.1 µM (active).

Take `O=C(Nc1ncc(Cc2ccccc2Cl)s1)c1ccc(-c2cccc([N+](=O)[O-])c2)o1`: the Potency result was “inactive”.

On to `Cc1cc2nc(/N=C(\N)NC(=O)N3c4ccccc4Sc4ccccc43)nc(C)c2cc1C`, for which the Potency result is “inactive”.

For the compound `S=c1[nH]nc(-c2ccccn2)n1/N=C/c1ccc(Br)s1`, the Potency was 16.9 µM (active).

On to `NC(=O)c1c(NC(=O)c2ccc(N3C(=O)CCC3=O)cc2)sc2c1CCCC2`, for which the Potency was 1.51 µM (active).

Consider `Cc1ccc(-c2nc3ccccc3s2)cc1NC(=S)NC(=O)/C=C/c1ccco1`, for which the Potency result is “inactive”.

As to `CCN(CC)c1ccc(N=Cc2cc(Br)ccc2O)cc1`, the Potency entry is “inactive”.

Turning to `Cc1ccc(NC(=O)c2[nH]cnc2C(=O)NN)cc1`, the Potency is 15.1 µM (active).

As for `COc1ccc(C(=O)Nc2ccc3nc(C)sc3c2)cc1S(=O)(=O)N1CCOCC1`, the Potency is 16.9 µM (active).

On to `C/C(=C1/C=Nc2ccccc21)c1ccc(N(C)C)cc1`, for which the Potency is 19 µM (active).

`O=C(O)C1=C[C@@H](c2csc3ccccc23)C[C@@H](OCc2ccc(CO)cc2)O1`: the Potency entry is “inactive”.

Take `O=S(=O)(c1ccc(Cl)s1)N1CCc2ccccc2C1`: the Potency result was “inactive”.

Take `c1ccc2cc(CSCc3nc4ccccc4[nH]3)ccc2c1`: the Potency entry is “inactive”.

As to `CN(C)S(=O)(=O)n1cnc2ccccc21`, the Potency entry was “inactive”.

As to `O=[S+]([O-])([O-])c1ccc2c(c1)cc([S+](=O)([O-])[O-])c1nn(-c3ccc(/C=C/c4ccc(-n5nc6c([S+](=O)([O-])[O-])cc7cc([S+](=O)([O-])[O-])ccc7c6n5)cc4[S+](=O)([O-])[O-])c([S+](=O)([O-])[O-])c3)nc12`, the Potency is 6.75 µM (active).

With `Cc1nn2c(c1-c1ccccc1)NC1=C(C(=O)CCC1)C2c1ccccc1` (configuration not stated), the Potency entry is “inactive”.

Take `COc1ccc2nc(NC(=S)NC(=O)c3ccco3)sc2c1`: the Potency entry was “inactive”.

Regarding `O=S(=O)(Nc1nnc(-c2ccccc2)s1)c1ccc(Cl)cc1`, the Potency was 15.1 µM (active).

With `CCOC(=O)NNc1nncc2ccccc12`, the Potency result is “inactive”.

For `O=C(Nc1ccc(Nc2ccccc2)cc1)c1ccc(Cl)cc1[N+](=O)[O-]`, the Potency result was “inactive”.

With `O=C(c1cccc(S(=O)(=O)Nc2ccccc2Cl)c1)N1CCN(c2ccccc2O)CC1`, the Potency is 19 µM (active).

For the compound `CC(=O)N1CCN(/[N+]([O-])=N/Oc2ccc([N+](=O)[O-])cc2[N+](=O)[O-])CC1`, the Potency was 19 µM (active).

As for `COC(=O)c1c(C)[nH]c(C(=O)C(C)OC(=O)C2CC(=O)N(c3ccc(C)cc3)C2)c1C` (configuration not stated), the Potency entry is “inactive”.

Turning to `COc1ccc(NC(=O)/C(C#N)=C/c2ccc(-c3ccc(Cl)c(C(=O)O)c3)o2)cc1`, the Potency was 19 µM (active).

Regarding `O=C(Nc1nc(-c2ccco2)c(-c2ccco2)s1)C1CC(=O)N(c2ccc3c(c2)OCCO3)C1` (configuration not stated), the Potency was 19 µM (active).

With `CN(C)c1ccc(N=Nc2ccnc3ccccc23)cc1`, the Potency is 3.38 µM (active).

Consider `CCOC(=O)C1CCCN(C2=C(NS(=O)(=O)c3ccc(Br)cc3)C(=O)c3ccccc3C2=O)C1` (configuration not stated), for which the Potency was 9.53 µM (active).

With `COc1ccccc1OCc1ccc(C(=O)Nc2cc(OC)c(OC)c(OC)c2)o1`, the Potency entry is “inactive”.

For the compound `CCN(CC)c1ccc(/C=C2\CCC(/C=C(\C#N)C(=O)Nc3ccccc3F)=C2N2CCOCC2)cc1`, the Potency was 3.01 µM (active).

On to `COc1ccccc1NC(=O)NCCN1CCN(C(=O)Nc2ccccc2OC)CC1`, for which the Potency entry is “inactive”.

Consider `O=c1c2ccccc2nnn1CSc1nnc(C2COc3ccccc3O2)n1-c1ccccc1` (configuration not stated), for which the Potency result is “inactive”.

As for `CN(C)C1=C2C=CC=CC2/C(=C2/C=Cc3ccccc32)C=C1` (configuration not stated), the Potency is 8.49 µM (active).

In the case of `O=C(c1ccc2c(=O)n3c(nc2c1)CCCCC3)N1CCN(c2cccc(Cl)c2)CC1`, the Potency is 16.9 µM (active).

On to `CC(C)c1ccc2oc(-c3ccc(NC(=O)c4ncn[nH]4)cc3)nc2c1`, for which the Potency is 16.9 µM (active).

In the case of `Cc1nc(S/C(=C\c2ccc(-c3ccc(C(=O)O)c(Cl)c3)o2)C(=O)O)n[nH]1`, the Potency was 15.1 µM (active).

For the compound `COc1ccc(Nc2nc(C(C)(C)C)nc3c2nnn3Cc2ccccc2Cl)cc1OC`, the Potency result was “inactive”.

For the compound `O=S(=O)(Nc1cccc(-c2cn3cccnc3n2)c1)c1ccc(F)cc1`, the Potency was 13.5 µM (active).

Regarding `NC(=O)C1CCN(c2oc(-c3cccs3)nc2S(=O)(=O)c2ccc(Br)cc2)CC1`, the Potency entry was “inactive”.

For `COc1cccc2c1C(=O)/C(=C/c1ccc(N(C)C)cc1)C2`, the Potency was 4.26 µM (active).

Consider `CNC(=O)c1cc2c(cn1)[nH]c1ccccc12`, for which the Potency result was “inactive”.

Regarding `CCN(CC)c1ccc(/C=C2\C=Cc3ccccc32)cc1`, the Potency is 6.75 µM (active).

Turning to `COc1cc(NC(=O)CSc2ccc(-c3ccccn3)nn2)cc(OC)c1`, the Potency is 2.13 µM (active).

Regarding `N#C/C(=C/c1ccc(OC(=O)c2ccc(Br)s2)cc1)c1nc2ccccc2[nH]1`, the Potency result was “inactive”.

Consider `CN(C)c1ccc(/C=C2\C=Cc3cc(N)ccc32)cc1`, for which the Potency is 8.49 µM (active).

As for `CCOC(=O)CNC(=O)C1CCCN(c2ncccn2)C1` (configuration not stated), the Potency result is “inactive”.

For `COc1ccccc1Nc1nc(-c2ccc3c(c2)NC(=O)CO3)cs1`, the Potency result is “inactive”.

Regarding `Oc1c(Cl)cc(CN2CCOCC2)c2cccnc12`, the Potency was 0.478 µM (active).

On to `N/C(=N\OC(=O)c1ccc2ccccc2c1)c1ccncc1`, for which the Potency result was “inactive”.

Take `O=C(O)c1cccc(N2C(=O)c3cccc(Oc4ccc(Cl)cc4)c3C2=O)c1`: the Potency result was “inactive”.

For the compound `O=C(NC1CCCCC1)N1CCN(C2CCCCC2)CC1`, the Potency result is “inactive”.

As to `CCCNC(=O)C1(C)CCN(Cc2cccc(OC(=O)c3ccccc3)c2)C1` (configuration not stated), the Potency result was “inactive”.

As for `Cc1[nH]n(-c2cccc3ccccc23)c(=O)c1C=Nc1ccc2[nH]c(=O)[nH]c2c1`, the Potency was 7.57 µM (active).

For the compound `CCOC(=O)c1nn2c(C(F)(F)F)cc(-c3ccc(OC)cc3)nc2c1Br`, the Potency is 12 µM (active).

In the case of `COc1cc(C(C(=O)NC2CCCCC2)N(C(=O)Cc2c[nH]c3ccccc23)c2ccc(C)cc2)cc(OC)c1OC` (configuration not stated), the Potency entry was “inactive”.

`O=C(/C=C/c1ccco1)Oc1cccc2cccnc12`: the Potency is 15.1 µM (active).

Consider `CS(=O)(=O)c1ccc(C(=O)Nc2nc(-c3ccco3)c(-c3ccco3)s2)cc1`, for which the Potency was 12 µM (active).

Take `CN(C)c1ccc(/C=C2\c3ccccc3-c3ccc(N(C)C)cc32)cc1`: the Potency was 5.36 µM (active).

As for `COc1ccc(N(CC(=O)Nc2cccc(C(C)=O)c2)S(=O)(=O)c2ccc(NC(C)=O)cc2)cc1`, the Potency result was “inactive”.
